Shown is part of a subset that was picked to be rich in hits.
Pf Dd2 growth – qHTS Primary assay for Inhibitors of Plasmodium falciparum Dd2 growth in vitro. P. falciparum Dd2 growth, SYBR Green, 72 h. Potency, µM (titrated, usually from 28.9 µM), inactives show top-dose activity, negative = inhibition, hits mostly inhibitors. 4.3% of 120,000 active. AID 1347417, 2020; active = well fitted inhibition curve with a large enough effect;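 note: plate controls were DMSO vehicle for no effect and reference drug for full effect; nearly all actives have a fitted effect of over 65% in size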
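Readout: SYBR Green fluorescence, 485 nm excitation, 535 nm emission, after ~16 h lysis at 37C. Before that, Dd2-infected red cells (2.5% hematocrit) grew 72 h with compound, 29 uM top final concentration.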
An asterisk follows results filed as active; i = inactive; [ ] = another dose, or the depositor's remark. Potency is the fitted concentration of half-maximal effect.

SMILES	Pf Dd2 growth
O=C1NC2(Cc3ccccc31)CN(CC1CCCC1)C2	13%[44.1 µM]
CCCN1CC(Oc2ccc(-c3noc(-c4cccnc4)n3)cc2)C1	-11%
Cc1ccccc1-c1nccn2c(C3CN(C(=O)c4cc5ccccc5[nH]4)C3)ncc12	11µM*
CN(C)[C@@H]1CO[C@H](CNS(C)(=O)=O)[C@H]1O	17%[44.1 µM]
CCOc1cc(-c2c(-c3ccccc3)ncn2CCNC(C)=O)ccc1OC	-24%
Cc1ccc(-c2onc(C)c2C)cc1S(=O)(=O)NC1CCCCC1	24%
Cc1ccccc1NC(=O)Cn1c(-c2cccc(Cl)c2)nc(C)c(CCO)c1=O	i
Cc1oc(-c2ccccc2F)nc1CSCC(=O)N1CCN(c2ccccc2)CC1	-15%
O=C1CCN(S(=O)(=O)c2ccccc2)CCCN(C(=O)C2(c3ccccc3)CC2)CCN1	0.79µM*
CC(C)C1=NOC2(CCN(Cc3cccc(C(F)(F)F)c3)CC2)C1	-24%[44.1 µM]
O=C(NC1CC1)c1ccccc1OC1CN(Cc2cccc(F)c2)C1	-14%
Cc1ccc(Sc2ccc(N3CCCC(C(=O)Nc4ccc(F)cc4F)C3)nn2)cc1 (centres undefined)	-5%
COc1ccc(CCN2C(=O)c3[nH]nc(-c4ccccc4O)c3C2c2ccc(OC)cc2)cc1 (centres undefined)	10µM*
CC(=O)NCC(=O)N1Cc2ccccc2CC2(CCCN2C)C1 (centres undefined)	22%
COc1ccc2sc(N(Cc3cccnc3)C(=O)c3ccc4c(c3)OCCO4)nc2c1	7.1µM*
CCOC(=O)c1cc(-c2ccccc2)n(CC(=O)Nc2ccc(CC)cc2)c1C	i
O=C(O)CN1CCC[C@]2(C(=O)O)CN(Cc3cccc(O)c3)CC[C@@H]12	-5%
Cc1[nH]c2c(F)cccc2c1CC(=O)N(C)Cc1ccc2nsnc2c1	-1%
O=C(CN1CCn2nc(C(O)CO)cc2C1)Nc1ccc(Cl)cn1 (centres undefined)	-18%
O=C1NCCCCCCN(C(=O)c2cnccn2)[C@H]2C[C@H](C(=O)N3CCc4ccccc4C3)C[C@@H]12	-3%
O=C(C1CC1)N1CCCC(c2nc(C3CCOCC3)no2)C1 (centres undefined)	15%
CCn1cc(CN2CCc3nn(CCOC)c(=O)n3CC2)cn1	2%
COC(=O)[C@@H]1Cc2c([nH]c3ccccc23)[C@H]2C[C@H](NCCNC(C)=O)C[C@@H](c3ccc(C(F)(F)F)cc3)N21	-1%
CCOCC(=O)N1C[C@@H](Oc2ccccc2)C[C@H]1C(=O)N1CCOCC1	14%
CS(=O)(=O)N1CCCN(Cc2cn[nH]c2-c2cccs2)CCNC(=O)CC1c1ccccc1 (centres undefined)	i
SMILES	Pf Dd2 growth
COc1ccc2c(c1)-c1nc(NC(=O)c3cccc(Br)c3)sc1CC2	10µM*
O=C(c1cc(-c2cccc(C(F)(F)F)c2)c2nncn2n1)N1CCCC1	-21%
Cn1c(C(=O)N2CCNc3cnc(Nc4cccc(C(F)(F)F)c4)nc3C2)cc2ccccc21	-5%
COc1ccc(NC(=O)c2cc3c(n2C)CCN(Cc2ccc(F)cc2)C3)cc1	2.5µM*
Cc1cc(C(=O)N2CC[C@](O)(c3ccccc3)[C@H](N(C)C)C2)n[nH]1	27%[5.79 µM]
COCC(=O)Nc1ccc([C@H]2OCC(=O)N(Cc3ccccc3)[C@@H]2CO)cc1	-11%[44.1 µM]
O=C1NCc2ccccc2CC12CCCN2Cc1ccccc1Cl (centres undefined)	-22%
CN1Cc2ccc(NCc3ccccc3)nc2C(C)(C(=O)NCc2cccnc2)C1 (centres undefined)	i
CCCc1noc(-c2cccn3c(CNC(=O)C4CCCCC4)nnc23)n1	-4%
CCN1C(=O)CCN(C(C)=O)CC12CCOCC2	11%
N#CC1CCN(C(=O)c2nc(-c3cccnc3)c3cnccn23)CC1	-16%[44.1 µM]
O=C(NC1CCN(c2cc(-c3ccc(F)cc3)[nH]n2)C1)c1ccc2[nH]ccc2c1 (centres undefined)	5µM*
Nc1ccc(-c2ccc(OCCn3ccnc3)cc2)cn1	i
O=C(Cc1ccsc1)Nc1cnc(-c2ccccc2)nc1	-4%
CCCC(=O)Nc1nc2c(s1)CC(C(C)(C)C)CC2 (centres undefined)	13µM*
COc1cccc(CCC(=O)N(C)C2CCc3nnc(C)n3CC2)c1 (centres undefined)	i
Cc1ccc(NC(=O)c2cc3n(n2)CC(c2ccc4c(c2)OCO4)OC3)cc1 (centres undefined)	i
COC1C(=O)N(C2CCN(Cc3ccc(F)cc3F)CC2)C12CCOCC2 (centres undefined)	-8%
CN1CCC(Cn2ccc3c(N4CCOCC4)nc(-c4cccc5[nH]ccc45)cc32)CC1	-25%[44.1 µM]
O=C(c1ccccc1)N1CCC[C@H]1c1nc(-c2ccc(F)cc2)no1	-26%
O=C(c1cccc(Cl)c1)N1CCC(N(Cc2ccccc2)C2CCOCC2)CC1	5µM*
O=S1(=O)CCC(Cc2nc(-c3ccccn3)nn2Cc2ccccc2)C1 (centres undefined)	-15%
Cc1noc(C)c1CN1CCCN(S(=O)(=O)c2ccccc2)CCC(=O)NCC1	-2%
O=C(CCC1CCCC1)N1CCCCCC1CN1CCOCC1 (centres undefined)	i
COc1ccc(NC(C)=O)cc1NC(=O)Cn1nc2c(cc1=O)CCCC2	-9%
SMILES	Pf Dd2 growth
CCC1CCCCN1C(=O)CSc1nc2c([nH]c3ccccc32)c(=O)n1-c1ccc(OC)cc1 (centres undefined)	13µM*
O=C1CCN(S(=O)(=O)c2ccccc2)CCCN(C2CCOCC2)CCN1	-27%
c1ccc(OCCn2c(COc3ccccc3)nc3ccccc32)cc1	i
CN1C(=O)CCC2(CNC(=O)c3cccs3)CCC=C12 (centres undefined)	12%
CCOc1ccccc1C(=O)NC1CCN(c2cc(-c3ccc(OC)cc3)[nH]n2)CC1	-20%
CC(C)CNC(=O)N1CC[C@H]2C(=O)NCCCCCCN(Cc3ccncc3)[C@@H]2C1	1%
COc1ccc(C2Cn3nnc(C(=O)N4CCC(C(=O)NC5CCCCCCC5)CC4)c3CO2)cc1 (centres undefined)	-17%
CCN1CCN(CC(=O)N2C[C@@H](C(=O)O)[C@H](c3ccccc3OC)C2)CC1	-12%
CC(=O)Nc1cccc(C(=O)N2CCC(n3cc(-c4nc(C)no4)nn3)CC2)c1	-1%
CC(C)(C)C(=O)Nc1cccc(-c2cn3cccnc3n2)c1	-6%
CC(=O)Nc1cc(-c2cc(C(=O)NCc3cccnc3)c3c(c2)N(C)CCO3)ccn1	-17%[44.1 µM]
C[S+](=O)([O-])c1ccc(-c2nc(C(=O)NCc3ccc(F)cc3)n3ccccc23)cc1	11µM*
CN1C(=O)c2cccn2CC1C(=O)NCc1cccs1 (centres undefined)	7%
CN(CC1CCOC1)C(=O)Nc1c(F)cccc1F (centres undefined)	10%[5.79 µM]
COc1ccc(-c2nc3cc(C)ccn3c2NC(=O)c2ccc(F)cc2)cc1	21%
CS(=O)(=O)N[C@H]1CO[C@H]2[C@@H]1OC[C@@H]2Nc1nccc(-c2cccc(F)c2)n1	27%[44.1 µM]
CC(C)(C)OC(=O)N1CCC(c2c(C(=O)N3CCN(C(=O)c4ccco4)CC3)cnn2-c2ccccc2Cl)CC1	11µM*
Oc1cccc(Nc2ncnc3sc4c(c23)CCCC4)c1	-28%
COc1ccc(C2(C(=O)N3CCC(n4cc(-c5nc(C)no5)nn4)CC3)CC2)cc1	3.2µM*

Source: PubChem BioAssay
